Compound activity as filed in PubChem.
Cycloheximide cs: counter-screen hit for Shiga toxin inhibitors, cycloheximide. max response, %. cell reporter, cycloheximide protein synthesis inhibition counterscreen. 300,000 compounds, 12% hits; in the data active = max response mostly above about 13%, no sharp cut-off; inactive = mostly below about 14%; note: read at 38.3 µM for the half of the compounds with a filed dose
Pf growth 96h: P. falciparum growth inhibition at 96 hours | AID 504834 | Potency, µM (highest dose often 28.7 µM), actives largely listed as inhibitors | P. falciparum luciferase reporter growth, 96 h | 320,000 compounds, 6.9% hits
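P. falciparum expressing integrated firefly luciferase, in erythrocytes at 2% hematocrit, 0.05% parasitemia, incubated with compounds 96 h at 37 C, 5% CO2. Growth inhibition read as loss of luminescence; two-generation exposure targets delayed-death apicoplast inhibitors.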
Sm TGR inh: inhibitors of Schistosoma mansoni thioredoxin glutathione reductase; purified TGR, DTNB reduction, TNB absorbance 405 nm; Potency, µM (series often up to 114 µM), usual class: inhibitors; 360,000 compounds, 3% hits; note: nearly all actives have a fitted effect of over 60% in size
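Kinetic colorimetric format: TGR-catalysed, NADPH-driven DTNB reduction monitored via TNB absorbance. Enzyme dispensed at 20 nM; compound exposure 15 min at room temperature before reaction start.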
Pf growth 48h: inhibits P. falciparum growth in the first generation, 48 h. Potency, µM (highest dose often 28.7 µM), most hits filed as inhibitors. P. falciparum luciferase growth in erythrocytes, 48 h. 310,000 compounds, 5.9% hits
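Read-out is firefly luciferase luminescence from an integrated reporter in P. falciparum, so falling signal marks reduced parasite growth. Infected erythrocytes were at 2% hematocrit and 0.1% parasitemia (final) in Albumax-supplemented RPMI 1640.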
NS1 function inh: inhibitors of influenza NS1 protein function; Potency, µM (titrated, usually from 46.1 µM); 270,000 compounds, 0.4% hits; calls by dose curve; note: actives are rising curves; nearly all actives have a fitted effect of over 50% in size
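OD600 was taken as the measure of yeast growth restored by compound in an NS1-expressing S. cerevisiae strain. Cells had been washed out of glucose medium and diluted 1:100 into galactose -URA medium, pH 6.0.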
Shiga inhibitor: blocks Shiga toxin action in Vero cells; Vero cells, Shiga toxin protein synthesis inhibition reporter; AID 2315; 290,000 compounds, 9.2% hits; inhibition, % at 38.7 µM; in the data active = inhibition mostly above about 28%, no sharp cut-off; inactive = mostly below about 43%
A number is an active result; n = inactive; u = inconclusive; x = no result given. A selection: hits, their analogues and other compounds. The true share with any hit is near 21%. Unless noted, calls come from the whole dose curve; as a rule, active = well fitted curve in the direction sought with a large enough effect; inconclusive = small, poorly fitted or top-dose-only effect, or another doubt; inactive = no such curve, though single readings can be large; an effect the other way counts as inactive or inconclusive.

SMILES	Cycloheximide cs	Pf growth 96h	Sm TGR inh	Pf growth 48h	NS1 function inh	Shiga inhibitor
O=C(COc1ccccc1[N+](=O)[O-])Nc1cccnc1	31	n	n	n	x	90
COc1ccc(/C=C(\C#N)C(=O)Nc2ccc3[nH]c(=O)[nH]c3c2)cc1	n	u	n	n	n	n
Cc1ccc2c(c1)N(CC(=O)NCC1COc3ccccc3O1)C(=O)CO2 (stereo unspecified)	x	x	x	x	n	x
O=C(CN1CCC(C(=O)c2ccc(Cl)cc2)CC1)Nc1ccc2c(c1)OCCO2	17	n	n	n	n	n
Cc1ccccc1Nc1nc(N)nc(COC(=O)CCNS(=O)(=O)c2ccccc2)n1	x	u	n	12µM	x	x
CCOC(=O)CCCCC(=O)c1[nH]c(=O)[nH]c1CN1CCOCC1	n	u	n	n	n	n
CCOCC(=O)Nc1ccc(-c2cn3cccnc3n2)cc1	n	u	n	n	n	n
COCC(C)NCC(=O)NC(C)CCc1ccccc1 (stereo unspecified)	n	n	n	n	n	n
CCN(CC)C(=S)SCC(=O)c1ccc(F)cc1	40	n	n	n	n	60
Cn1c(=O)cc(OCC(=O)NCc2ccccn2)c2ccccc21	n	x	n	n	n	n
Cc1oc(-c2cccc(Br)c2)nc1Cn1c(SCc2cccc(F)c2)nc2cccnc21	x	x	n	x	x	x
CC1(C)CC(CC(=O)Nc2ccc([N+](=O)[O-])cc2)C(=O)O1 (stereo unspecified)	n	u	n	n	n	n
COC(=O)NC(=C(Cl)Cl)S(=O)(=O)c1ccccc1	82	u	u	u	n	128
O=C(CCNC(=O)c1ccc([N+](=O)[O-])cc1)Nc1ccccc1N1CCCCC1	x	u	n	n	x	x
O=C1CCc2cc(S(=O)(=O)Nc3ccccc3)ccc2N1	x	n	n	n	x	x
COC(=O)c1[nH]c2cccc(C)c2c1NC(=O)CN1CCN(c2ccccc2OC)CC1	n	n	n	u	n	n
COC(=O)N1C(=O)[C@@](c2ccccc2)(C(C)C)N1C(=O)OC	20	n	35µM	n	n	n
COC(=O)N[C@H](c1ccccc1)[C@@]1(C)C[C@@H]1[C@@H](C)C(=O)Nc1ccc2ccccc2c1	n	x	x	x	x	n
N/C(=N\OC(=O)c1csnn1)c1ccc(C(F)(F)F)cc1	40	n	n	n	n	72
CCOC(=O)c1nc(NCc2ccccc2)c2ccccc2n1	40	n	n	n	x	116
O=C(CCC1CCCCC1)Nc1ccccc1-c1ccccc1	n	n	n	n	n	n
COc1cc(/C=C2\SC(=Nc3ccccc3)N(Cc3ccco3)C2=O)ccc1OC(C)C(=O)O (stereo unspecified)	n	u	n	u	u	n
COc1ccccc1NC(=O)CSc1nncn1-c1cccnc1	n	n	n	n	n	n
COc1ccc(-n2c(SC)nc3ccccc3c2=O)cc1	n	u	n	n	n	n
O=C(Nc1ccc(Cl)c(S(=O)(=O)N2CCOCC2)c1)c1ccccn1	n	n	n	n	n	n
SMILES	Cycloheximide cs	Pf growth 96h	Sm TGR inh	Pf growth 48h	NS1 function inh	Shiga inhibitor
COCCn1c(CNC(=O)c2cccc(C)c2)nc2cccnc21	x	x	n	x	x	x
COc1ccccc1COCC(O)CN(Cc1ccco1)Cc1ccccc1O (stereo unspecified)	n	5.2µM	n	8.3µM	n	n
CCCCCCNc1nc(OC)nc(N2CC3CC(C2)c2cccc(=O)n2C3)n1 (stereo unspecified)	n	n	n	8.28µM	x	n
CC(C)(C)C1=CC(=O)C(N2CCOCC2)=CC1=O	n	14.7µM	n	10.4µM	n	n
CC(O)C1CCC2C3CCC4CC(O)CCC4(C)C3CCC12C (stereo unspecified)	x	u	x	n	x	x
Cc1c(C(=S)Nc2ccccc2)cnn1-c1ccccc1	35.2	n	n	n	n	n
CC1CCCN(c2ccc([N+](=O)[O-])s2)C1 (stereo unspecified)	16	n	n	n	x	n
O=c1[nH]c2ccc(NC(=S)Nc3ccc(Cl)cc3Cl)cc2[nH]1	n	x	11µM	n	n	n
Nc1nc(CCl)nc(Nc2cccc3ccccc23)n1	n	13µM	16µM	u	n	n
Cc1ccc(C2=NC3(CCCC3)NC2=S)cc1	22	n	n	n	n	n
